# Test results reported in PubChem BioAssay (NCATS).
# Several values for one entry are separate records, joined by “and”; a condition that tells them apart may be missing. Equal entries are not always repeated. Records with an inconclusive call do not appear. A call without a number means that no potency is given here. Activity calls are given as the source filed them. Unless noted, the call rests on the fitted dose curve; in most records, active means well fitted curve in the direction sought with a large enough effect; inconclusive means small, poorly fitted or top-dose-only effect, or another doubt; inactive means no such curve, though single readings can be large; an effect the other way counts as inactive or inconclusive.
# Assays:
# [1] = qHTS Assay for Lipid Storage Modulators (AID 1519; calls by dose curve); details: Drosophila S3 cells, BODIPY lipid droplet/cell ratio, laser cytometry, cells loaded with oleic acid
# Method in brief: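 Cells seeded at 5,000 per well were treated with compounds over a concentration series and loaded with oleic acid (400 uM, as added). Lipid droplet fluorescence (488 nm excitation, 500-530 nm channel) was read by laser-scanning cytometry and normalized to 20 uM Triacsin C.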
# [2] = molecular target: DNA repair nuclease/redox regulator APEX1 (Homo sapiens) (UniProt P27695); experiment: qHTS Validation Assay for Inhibitors of the Human Apurinic/apyrimidinic Endonuclease 1 (APE1) (AID 1705;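 further: TAMRA fluorescence gain over two minutes as APE1 cuts a quenched THF abasic duplex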); details: purified APE1 endonuclease activity, fluorescence, titration; series mostly up to 57.1 µM
# Method in brief: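 Read-out: TAMRA fluorescence (525 nm ex, 598 nm em) from cleavage of a quenched THF abasic-site duplex, 50 nM final; activity taken as intensity change between third and first of three reads 60 s apart.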
# [3] = Counterscreen for APE1 Inhibitors: Fluorescent Dye Displacement Validation Assay (AID 1707); details: fluorescent dye displacement from DNA; series mostly up to 57.1 µM
# Method in brief: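 Signal: ThO fluorescence (ex 480 nm/em 540 nm) on binding 50 nM dsDNA; displacement by test compound reduces it. Conditions: 250 nM dye, 50 mM Tris-HCl pH7.5, 2 mM MgCl2, 50mM NaCl, 0.01% Tween-20.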
# [4] = qHTS for differential inhibitors of proliferation of Plasmodium falciparum line 7G8 (AID 1815); details: Plasmodium falciparum 7G8 proliferation inhibition; series mostly up to 28.7 µM;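 further: potency means the concentration at half of the fitted maximal effect; parasite growth measured after three days of incubation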
# [5] = qHTS for differential inhibitors of proliferation of Plasmodium falciparum line GB4 (AID 1816); details: Potency: Plasmodium falciparum GB4 proliferation inhibition; series mostly up to 28.7 µM;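 further: potency means the concentration at half of the fitted maximal effect; parasite growth measured after 72 h incubation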
# [6] = qHTS for differential inhibitors of proliferation of Plasmodium falciparum line 3D7 (AID 1876); further: potency means the concentration at half of the fitted maximal effect; details: P. falciparum 3D7 proliferation inhibition; series mostly up to 28.7 µM
# [7] = qHTS for differential inhibitors of proliferation of Plasmodium falciparum line D10 (AID 1877); details: series mostly up to 28.7 µM;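 further: parasites grown with compound for 72 h before DNA staining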; further: potency means the concentration at half of the fitted maximal effect
# [8] = qHTS for differential inhibitors of proliferation of Plasmodium falciparum line Dd2 (AID 1882); details: Potency: Plasmodium falciparum Dd2 proliferation inhibition; series mostly up to 28.7 µM; further: nearly all actives have a fitted effect of over 65% in size; further: potency means the concentration at half of the fitted maximal effect
# Method in brief: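 SYBR Green DNA fluorescence (ex 485, em 535 nm) after overnight lysis quantifies parasite growth; compound exposure lasted 72 h at 37 C on infected red cells at 2.5% hematocrit, 0.3% parasitemia (final). Artemisinin 0.29 uM and vehicle wells define normalization.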
# [9] = qHTS for differential inhibitors of proliferation of Plasmodium falciparum line W2 (AID 1883); details: Potency: Plasmodium falciparum W2 proliferation inhibition; series mostly up to 28.7 µM;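 further: potency means the concentration at half of the fitted maximal effect; parasites grown with compound for 72 h before lysis and staining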
# [10] = qHTS for differential inhibitors of proliferation of Plasmodium falciparum line HB3 (AID 1886); details: Potency: Plasmodium falciparum HB3 proliferation inhibition; series mostly up to 28.7 µM;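 further: parasites grown with compound for 72 h before SYBR Green readout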; further: potency means the concentration at half of the fitted maximal effect
# [11] = molecular target: ATP-dependent DNA helicase Q1 (Homo sapiens) (UniProt P46063); experiment: qHTS Validation Assay for Inhibitors of RecQ-Like Dna Helicase 1 (RECQ1) (AID 2353); details: recombinant RECQ1 helicase DNA unwinding assay; series mostly up to 25.6 µM
# Method in brief: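 RECQ1T1 50 nM; forked duplex (20 bp + 30-nt ss tails) 200 nM, ATP 2 mM final; pH 8.0, 2 mM MgCl2, 2.5 ug/ml poly(dI-dC); 15 min compound preincubation; discontinuous kinetic read over 2 h at RT.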
# [12] = Cytometric Cell-Based qHTS for Inhibitors of the mTORC1 Signaling Pathway in MEF (Tsc2-/-, p53-/-) Cells (AID 2660); details: mTORC1 pathway cytometry; series mostly up to 38.3 µM;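 further: Tsc2 and p53 null MEFs carrying empty vector with compound for 24 h; percent of cells above a phospho-rpS6 to PI ratio cutoff in each well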
# Method in brief: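 Readout: Alexa-488 phospho-rpS6 (Ser235/236) intensity divided by PI intensity, thresholded against 7.5 nM rapamycin wells and reported as % positive cells. PI cell count served as the viability measure. Compound exposure was 24 hrs at 37 degree Celsius.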
# [13] = High Content Imaging Cell-Based qHTS for Inhibitors of the mTORC1 Signaling Pathway in MEF (Tsc2-/-, p53-/-) Cells (AID 2666); details: series mostly up to 38.3 µM;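 further: percent of cells scored positive for phospho-rpS6 Ser235/236 immunostaining by imaging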
# Method in brief: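 Tsc2-/-, p53-/- MEFs (empty-vector stable) grown in DMEM + 10% FBS were exposed to compounds for 24 hrs at 37 degree Celsius, fixed, and stained with Alexa-488 anti-phospho-rpS6 Ser235/236 plus Hoechst. Imaging gave the percentage of positive cells per well.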
# [14] = High Content Imaging Cell-Based qHTS for Inhibitors of the mTORC1 Signaling Pathway in MEF Cells (AID 2667); details: series mostly up to 38.3 µM;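 further: Tsc2-/- p53-/- MEFs stably re-expressing wild-type Tsc2 exposed 24 h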
# Method in brief: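 Tsc2-/-, p53-/- MEFs stably re-expressing WT Tsc2, grown in DMEM + 10% FBS, were treated with compounds for 24 hrs at 37 degree Celsius, fixed, and stained with Alexa-488 phospho-rpS6 Ser235/236 antibody plus Hoechst; results given as % positive cells.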
# [15] = molecular target: Endonuclease 4 (Escherichia coli (strain K12)) (UniProt P0A6C1); experiment: Counterscreen for APE1 Inhibitors: qHTS Validation Assay for Inhibitors of Endonuclease IV (AID 1708); details: E. coli endonuclease IV, DNA cleavage fluorescence; series mostly up to 57.1 µM
# Method in brief: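 Incision of a double-stranded 50 nM TAMRA/BHQ-2 abasic substrate was followed kinetically (525/598 nm, reads every 60 s) after 15 min enzyme–compound preincubation with 2 nM EndoIV in pH 7.5 Tris buffer with MgCl2, DTT and Tween-20; concentration-response format.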
# [16] = molecular target: Ferritin light chain (Equus caballus) (UniProt P02791); experiment: qHTS Validation Assay for Identification of Novel General Anesthetics (AID 2323); details: horse apoferritin, anesthetic-site fluorescent probe displacement; series mostly up to 76.9 µM
# Method in brief: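 10 uM horse-spleen apoferritin + 1-AMA (50% saturated, PBS); cpd pin-transferred, 10 min RT. Ex 380/Em 535 nm endpoint. Activity normalized between free 1-AMA and 1-AMA/apoferritin; 4-parameter Hill fit of concentration-response.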
# [17] = Validation of Assay for Modulators of Lamin A Splicing (AID 1459; active means well fitted curve in the direction sought with a large enough effect in the signal ratio; the % refers to the signal ratio;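 further: cells exposed to compound for two days before reading; ratio rise marks activators and ratio drop marks inhibitors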); details: Lamin A splicing dual RFP/GFP fluorescence reporter; series mostly up to 9.22 µM
# Method in brief: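 Readout: ratio of GFP (500-530 nm) to RFP (575-640 nm) total object intensity by 488 nm laser-scanning cytometry after 48 hrs. Cells were HeLa S3 clones carrying lamin A-EGFP minigene plus DsRed2 viability reporter; vehicle 0.5% DMSO final.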
# [18] = molecular target: RecQ-like DNA helicase BLM (Homo sapiens) (UniProt P54132); experiment: qHTS Validation Assay for Inhibitors of Bloom's syndrome helicase (BLM) (AID 2364); details: BLM helicase DNA unwinding, fluorescence, in vitro; series mostly up to 57.1 µM
# Method in brief: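 Forked 20-bp duplex substrate (200 nM, TAMRA/BHQ-2) plus 2 mM ATP added after 15 min compound preincubation with 50 nM enzyme, pH 8.0, poly(dI-dC) 2.5 ug/ml. Strand separation followed by fluorescence (525/598 nm) over 2 h, normalized to enzyme-free and DMSO controls.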
# [19] = qHTS Assay for Modulators of Human Peripheral Myelin Protein 22 (PMP22) Expression/Activity (AID 1967; active means well fitted curve in the direction sought with a large enough effect in the signal ratio; the % refers to the signal ratio; further: potency means the concentration at half of the fitted maximal effect); details: Cell-based PMP22 reporter, dual-color luciferase ratio, mouse Pmp22 promoter in mouse Schwann cells; series mostly up to 115 µM
# Method in brief: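 Mouse MSC80 Schwann line, Pmp22 promoter–CBG68 reporter, EF-alpha–CBR internal control. 24h compound exposure, 37 °C/5% CO2, DMEM + 10% FBS. Readout: corrected green/red luminescence ratio, normalized to untreated cells; concentration-response curves fitted and classified.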
# [20] = measured here: cell count channel max response
# [21] = measured here: lipid channel max response
# RecQ-like DNA helicase BLM (Homo sapiens), sequence (P54132 whole entry, looked up): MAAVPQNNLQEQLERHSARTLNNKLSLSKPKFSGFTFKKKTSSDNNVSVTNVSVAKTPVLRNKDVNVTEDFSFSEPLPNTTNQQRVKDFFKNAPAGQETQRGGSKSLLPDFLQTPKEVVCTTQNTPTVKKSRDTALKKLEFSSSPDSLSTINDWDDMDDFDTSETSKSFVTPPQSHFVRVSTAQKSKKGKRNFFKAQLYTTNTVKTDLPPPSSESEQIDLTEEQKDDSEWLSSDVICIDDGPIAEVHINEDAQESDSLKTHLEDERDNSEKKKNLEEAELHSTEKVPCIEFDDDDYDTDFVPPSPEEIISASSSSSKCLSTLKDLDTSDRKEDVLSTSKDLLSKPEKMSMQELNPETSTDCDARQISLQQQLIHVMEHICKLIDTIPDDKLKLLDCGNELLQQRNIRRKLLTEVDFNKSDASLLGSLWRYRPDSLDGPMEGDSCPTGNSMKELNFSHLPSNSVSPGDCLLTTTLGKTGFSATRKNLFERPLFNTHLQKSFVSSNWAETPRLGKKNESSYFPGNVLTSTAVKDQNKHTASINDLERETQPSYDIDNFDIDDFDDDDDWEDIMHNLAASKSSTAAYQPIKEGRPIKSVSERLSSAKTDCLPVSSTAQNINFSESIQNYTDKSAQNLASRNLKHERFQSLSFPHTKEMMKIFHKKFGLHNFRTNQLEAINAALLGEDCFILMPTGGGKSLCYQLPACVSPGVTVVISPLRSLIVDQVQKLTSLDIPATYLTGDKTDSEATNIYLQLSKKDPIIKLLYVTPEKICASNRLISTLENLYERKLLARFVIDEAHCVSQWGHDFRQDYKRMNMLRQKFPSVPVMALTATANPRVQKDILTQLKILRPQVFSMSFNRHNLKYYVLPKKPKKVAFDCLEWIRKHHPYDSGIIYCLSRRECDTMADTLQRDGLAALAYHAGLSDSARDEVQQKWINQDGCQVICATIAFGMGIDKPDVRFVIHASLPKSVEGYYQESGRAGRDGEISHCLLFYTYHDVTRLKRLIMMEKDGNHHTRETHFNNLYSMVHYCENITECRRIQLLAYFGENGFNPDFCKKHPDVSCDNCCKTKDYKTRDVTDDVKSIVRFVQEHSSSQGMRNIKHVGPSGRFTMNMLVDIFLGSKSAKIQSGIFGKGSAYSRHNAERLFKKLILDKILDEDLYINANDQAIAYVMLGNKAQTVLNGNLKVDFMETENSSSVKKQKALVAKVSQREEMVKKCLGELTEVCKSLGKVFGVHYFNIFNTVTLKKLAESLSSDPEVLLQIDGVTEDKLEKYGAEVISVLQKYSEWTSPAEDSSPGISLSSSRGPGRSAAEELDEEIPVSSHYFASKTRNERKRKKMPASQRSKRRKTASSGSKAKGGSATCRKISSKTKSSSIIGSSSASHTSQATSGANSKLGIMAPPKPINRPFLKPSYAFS
# ATP-dependent DNA helicase Q1 (Homo sapiens), sequence (P46063 whole entry, looked up): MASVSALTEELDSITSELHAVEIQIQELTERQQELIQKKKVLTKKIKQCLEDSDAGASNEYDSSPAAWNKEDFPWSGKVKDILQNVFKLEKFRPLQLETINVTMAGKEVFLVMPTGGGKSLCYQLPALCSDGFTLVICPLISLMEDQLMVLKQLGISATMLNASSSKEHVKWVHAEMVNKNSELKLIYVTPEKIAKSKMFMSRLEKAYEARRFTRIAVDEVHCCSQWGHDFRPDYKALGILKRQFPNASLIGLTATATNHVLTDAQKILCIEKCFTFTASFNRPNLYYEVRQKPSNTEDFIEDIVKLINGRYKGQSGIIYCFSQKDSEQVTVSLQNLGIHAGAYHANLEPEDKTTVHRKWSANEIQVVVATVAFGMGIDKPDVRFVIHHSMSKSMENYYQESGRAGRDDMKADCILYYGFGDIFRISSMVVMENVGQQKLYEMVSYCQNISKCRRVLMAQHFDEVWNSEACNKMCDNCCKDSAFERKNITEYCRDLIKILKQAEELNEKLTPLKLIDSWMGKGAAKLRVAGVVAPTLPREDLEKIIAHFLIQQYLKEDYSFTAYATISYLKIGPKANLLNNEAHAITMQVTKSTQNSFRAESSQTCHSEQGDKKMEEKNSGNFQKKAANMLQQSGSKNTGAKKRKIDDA
# DNA repair nuclease/redox regulator APEX1 (Homo sapiens), sequence (P27695 whole entry, looked up): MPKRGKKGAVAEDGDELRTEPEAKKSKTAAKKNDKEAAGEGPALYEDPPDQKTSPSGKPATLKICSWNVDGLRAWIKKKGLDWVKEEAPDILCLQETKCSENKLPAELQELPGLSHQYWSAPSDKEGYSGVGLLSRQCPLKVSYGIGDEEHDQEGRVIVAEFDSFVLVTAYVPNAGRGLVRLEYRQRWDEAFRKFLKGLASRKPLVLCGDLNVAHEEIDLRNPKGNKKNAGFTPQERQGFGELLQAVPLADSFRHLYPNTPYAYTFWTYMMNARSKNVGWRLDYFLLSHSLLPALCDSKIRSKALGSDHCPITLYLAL
# Ferritin light chain (Equus caballus), sequence (P02791 2-175 limits assumed): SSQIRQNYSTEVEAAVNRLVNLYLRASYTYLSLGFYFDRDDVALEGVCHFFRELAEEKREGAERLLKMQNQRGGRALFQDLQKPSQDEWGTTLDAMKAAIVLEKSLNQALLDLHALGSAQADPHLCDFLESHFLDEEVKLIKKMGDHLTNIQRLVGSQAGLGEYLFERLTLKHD
compound,measurement,setting,value
Clc1ccccc1C(c1ccccc1)(c1ccccc1)n1ccnc1,"activity change, negative = inhibition",[1]; at 25.7 µM (top of the series),2.04% (inactive)
same,"activity change, negative = inhibition",[1]; at 57.5 µM (top of the series),9.89% (inactive)
same,max response,[1]; [20],-13.7% and 9.45%
same,max response,[1]; [21],-11.4% and 22.8%
same,Potency,[2],inactive
same,Potency,[3],inactive
same,Potency,[4],0.251 µM (active)
same,Potency,[5],0.316 µM (active)
same,Potency,[6],0.447 µM (active)
same,Potency,[7],0.631 µM (active)
same,Potency,[8],1.78 µM (active)
same,Potency,[9],0.355 µM (active)
same,Potency,[10],0.316 µM (active)
same,Potency,[11],inactive
same,outcome,[12],inactive
same,Potency,[13],inactive
same,Potency,[14],inactive
COC(=O)Nc1nc2ccc(C(=O)c3cccs3)cc2[nH]1,"activity change, negative = inhibition",[1]; at 25.7 µM (top of the series),-7.22% (inactive)
same,"activity change, negative = inhibition",[1]; at 57.5 µM (top of the series),1.19% (inactive)
same,max response,[1]; [20],-4.31% and 9.27%
same,max response,[1]; [21],-12.3% and 9.44%
same,Potency,[2],inactive
same,Potency,[3],inactive
same,Potency,[15],inactive
same,Potency,[8],inactive
same,Potency,[16],inactive
same,Potency,[11],inactive
same,Potency,[13],inactive
same,Potency,[14],inactive
COc1ccccc1OCC(O)CN1CCN(CC(=O)Nc2c(C)cccc2C)CC1 (centres undefined),outcome,[17],inactive
same,"activity change, negative = inhibition",[1]; at 57.5 µM (top of the series),13.2% (inactive)
same,max response,[1]; [20],8.98%
same,max response,[1]; [21],24.1%
same,Potency,[2],inactive
same,Potency,[3],inactive
same,Potency,[15],inactive
same,Potency,[6],inactive
same,Potency,[7],inactive
same,Potency,[8],inactive
same,Potency,[10],inactive
same,Potency,[11],inactive
same,outcome,[12],inactive
same,Potency,[13],inactive
same,Potency,[14],inactive
CN1CCC(=C2c3ccccc3CC(=O)c3sccc32)CC1,"activity change, negative = inhibition",[1]; at 25.7 µM (top of the series),-3.11% (inactive)
same,"activity change, negative = inhibition",[1]; at 57.5 µM (top of the series),1.94% (inactive)
same,max response,[1]; [20],0.637% and -29.8%
same,max response,[1]; [21],-3.73% and -28.3%
same,Potency,[2],inactive
same,Potency,[3],inactive
same,Potency,[15],inactive
same,Potency,[4],10 µM (active)
same,Potency,[5],2.24 µM (active)
same,Potency,[6],3.55 µM (active)
same,Potency,[7],4.47 µM (active)
same,Potency,[9],0.891 µM (active)
same,Potency,[10],10 µM (active)
same,Potency,[11],inactive
same,Potency,[18],inactive
same,outcome,[12],inactive
same,Potency,[13],inactive
same,Potency,[14],inactive
CN1CCN(CCCN2c3ccccc3Sc3ccc(Cl)cc32)CC1,"activity change, negative = inhibition",[1]; at 25.7 µM (top of the series),-2.25% (inactive)
same,"activity change, negative = inhibition",[1]; at 57.5 µM (top of the series),2.24% (inactive)
same,max response,[1]; [20],-2.79% and -1.33%
same,max response,[1]; [21],-5.2% and 2.08%
same,Potency,[2],inactive
same,Potency,[3],inactive
same,Potency,[4],5.01 µM (active)
same,Potency,[5],10 µM (active)
same,Potency,[6],6.31 µM (active)
same,Potency,[7],12.6 µM (active)
same,Potency,[8],11.2 µM (active)
same,Potency,[9],4.47 µM (active)
same,Potency,[10],12.6 µM (active)
same,Potency,[11],inactive
same,Potency,[18],inactive
CC(C(=O)O)c1cccc(C(=O)c2ccccc2)c1 (centres undefined),outcome,[17],inactive
same,Potency,[2],inactive
same,Potency,[3],inactive
same,Potency,[15],inactive
same,Potency,[19],23.9 µM (active)
same,Potency,[11],inactive
same,Potency,[18],inactive
same,outcome,[12],inactive
same,Potency,[13],inactive
same,Potency,[14],inactive
CC(CCc1ccc(O)cc1)NCCc1ccc(O)c(O)c1 (centres undefined),outcome,[17],inactive
same,Potency,[2],inactive
same,Potency,[15],inactive
same,Potency,[4],12.6 µM (active)
same,Potency,[5],12.6 µM (active)
same,Potency,[7],14.1 µM (active)
same,Potency,[9],10 µM (active)
same,Potency,[10],12.6 µM (active)
same,Potency,[11],inactive
same,Potency,[18],inactive
same,outcome,[12],inactive
same,Potency,[13],inactive
same,Potency,[14],inactive
CN(C)C(=N)N=C(N)N,"activity change, negative = inhibition",[1]; at 25.7 µM (top of the series),1.15% (inactive)
same,"activity change, negative = inhibition",[1]; at 57.5 µM (top of the series),9.29% (inactive)
same,max response,[1]; [20],14.6% and 3.67%
same,max response,[1]; [21],15.2% and 21.7%
